Screens as filed in PubChem.
An excerpt weighted towards active compounds, which were near 21% of everything screened.
Shiga inhibitor = blocks Shiga toxin action in Vero cells | 290,000 tested, 9.2% active | inhibition, % at 38.7 µM | Vero cells, Shiga toxin protein synthesis inhibition reporter; in the data active means inhibition mostly above about 28%, no sharp cut-off; inactive means mostly below about 43%; further: 0% is about no effect
Cycloheximide cs = counter-screen for Shiga toxin inhibitors: cycloheximide protein synthesis inhibition. max response, %. 300,000 tested, 12% active. cell reporter, cycloheximide protein synthesis inhibition counterscreen; in the data active means max response mostly above about 13%, no sharp cut-off; inactive means mostly below about 14%; further: read at 38.3 µM for the half of the compounds with a filed dose; 0% is about no effect
Pf growth 48h = P. falciparum growth inhibition at 48 hours (one generation) | P. falciparum luciferase growth in erythrocytes, 48 h | Potency, µM (titrated, usually from 28.7 µM), for inactives: at the top dose activity change, negative = inhibition, actives largely listed as inhibitors | 310,000 tested, 5.9% active | AID 504832; further: potency means the concentration at half of the fitted maximal effect; on the % scale 0 is the no-effect control and ±100 the full control effect
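Cell-based growth assay: transgenic P. falciparum expressing firefly luciferase, cultured in red cells within RPMI 1640 containing 0.5% w/v Albumax, 24 mM bicarbonate and gentamycin. A drop in luciferase activity indicates inhibition.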
NS1 inh = influenza NS1 inhibition | Potency, µM (doses to about 46.1 µM), for inactives: top-dose activity, positive = more growth | 270,000 tested, 0.4% active | AID 2326; calls by dose curve; further: potency means the concentration at half of the fitted maximal effect; actives are rising curves; nearly all actives have a fitted effect of over 50% in size
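In this qHTS, NS1 from influenza A is expressed in budding yeast, where it slows growth. Cells are switched from glucose to 2% galactose medium (pH 6.0, -URA), treated with compound, and growth recovery is read at OD600.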
Giardia FBPA inh = Giardia lamblia aldolase inhibition. Potency, µM (titrated, usually from 59.6 µM), for the others: at the top dose activity, negative = inhibition, most hits filed as inhibitors. purified Giardia FBPA. AID 2451. A8B2U2. 290,000 tested, 0.71% active; further: potency means the concentration at half of the fitted maximal effect; on the % scale 0 is the no-effect control and ±100 the full control effect; nearly all actives have a fitted effect of over 55% in size
Target sequence (A8B2U2 whole entry, looked up): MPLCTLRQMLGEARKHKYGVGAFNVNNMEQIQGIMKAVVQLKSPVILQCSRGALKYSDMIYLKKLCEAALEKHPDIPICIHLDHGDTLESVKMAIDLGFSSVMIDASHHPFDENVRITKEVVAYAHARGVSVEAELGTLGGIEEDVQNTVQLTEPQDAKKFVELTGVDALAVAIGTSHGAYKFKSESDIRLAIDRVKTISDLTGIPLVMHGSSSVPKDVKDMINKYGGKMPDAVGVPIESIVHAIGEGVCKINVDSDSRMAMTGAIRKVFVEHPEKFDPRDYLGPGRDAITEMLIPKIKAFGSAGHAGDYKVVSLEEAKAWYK
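Giardia FBPA (40 nM reagent) was preincubated 10 min at RT with compound (up to 57.5 uM final), then substrate plus GAPDH/TPI/NAD/arsenate coupling system with diaphorase/resazurin was added; resorufin fluorescence (525/598 nm) was read after 20 min.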
Pf growth 96h = P. falciparum growth inhibition at 96 hour, primary screen for plastid delayed-death inhibitors; P. falciparum luciferase reporter growth, 96 h; Potency, µM (highest dose often 28.7 µM), for the others: at the top dose activity change, negative = inhibition, usual class: inhibitors; 320,000 tested, 6.9% active; AID 504834; further: potency means the concentration at half of the fitted maximal effect; on the % scale 0 is the no-effect control and ±100 the full control effect
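Erythrocytes infected with luciferase-expressing P. falciparum were dispensed at 2% hematocrit and 0.05% parasitemia (final), then incubated with compounds 96 hours at 37 C in 5% CO2. Luminescence after detection reagent addition reported growth.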
The depositor's hits bear a star; ? = inconclusive; . = no result given; [ ] = remark or other dose. Unless noted, the call rests on the fitted dose curve; in most records, active means well fitted curve in the direction sought with a large enough effect; inconclusive means small, poorly fitted or top-dose-only effect, or another doubt; inactive means no such curve, though single readings can be large; an effect the other way counts as inactive or inconclusive.

SMILES	Shiga inhibitor	Cycloheximide cs	Pf growth 48h	NS1 inh	Giardia FBPA inh	Pf growth 96h
CCCOP(=O)(c1ccc(N(C)C)cc1)C(O)c1c(Cl)cccc1Cl (configuration not stated)	2.8	-2.1	?	-3.4%	2.2%	8.28µM*
COc1cccc(C(=O)Nc2nc(C)cs2)c1	68.1*	35.1*	121.6%	-16.2%	-3.8%	84.6%
COc1ccc(/C=N/NC(=O)c2nonc2N)cc1OC	80.0*	34.2*	17.1%	2.4%	-10.1%	23.1%
Cc1cc(N2CCN(c3ccc(F)cc3)CC2)nc2cc(O)ccc12	-2.3	-7.7	.	-11.9%	4.5%	7.38µM*
COc1c(O)cc2c(-c3ccccc3)cc(=O)oc2c1OC	.	.	.	.	3.7%	.
Oc1ccc(N=Nc2ccc3c(c2)OCCO3)c(O)c1	25.4	22.3*	129.9%	4.2%	-1.9%	152.0%
COc1ccc(OCCN2C(=O)c3ccccc3C2=O)cc1	90.3*	28.6*	56.7%	.	-0.7%	30.4%
CC(C)(C)C1CCC2(CC1)SCC(=O)N2c1ccccc1 (configuration not stated)	-3.3	1.1	11.7µM*	?	.	95.0%
Cc1cccc(C)c1NC(=O)CNC(=O)c1ccc(COc2ccccc2)cc1	.	.	0.4%	.	.	8.1%
CC1=C(C(=O)Nc2ccccc2)C(c2ccccc2[N+](=O)[O-])NC(=O)N1 (configuration not stated)	37.2	16.7*	46.7%	11.5%	-18.2%	?
CN(C)S(=O)(=O)c1cc(NC(=O)CN2CCN(c3ccccc3)CC2)ccc1Cl	-6.4	2.6	-19.9%	-6.6%	2.4%	?
CCCCS(=O)(=O)N1CCCC(C(=O)NCC2CCCO2)C1 (configuration not stated)	12.8	-1.9	18.6%	7.9%	-3.0%	0.0%
CCc1cccc(CC)c1NC(=O)/C(C#N)=C/c1ccccc1C(F)(F)F	-6.3	-8.7	-25.1%	0.2%	-3.8%	?
CC(=O)N(CCc1ccccc1)Cc1cc2cc(C)ccc2[nH]c1=O	-6.0	1.0	-4.2%	11.0%	1.4%	?
NC(=O)[C@@H]1CCCN1C(=O)c1ccc2oc(CCc3ccccc3)nc2c1	40.2*	43.3*	71.1%	2.7%	.	27.6%
C=CCNc1ncnc2ccccc12	-17.4	4.0	0.7%	-6.7%	-3.2%	0.4%
COc1cccc([C@@H]2Oc3ccc(OC)cc3C(=O)[C@H]2OC(=O)Nc2cc(OC)c(OC)c(OC)c2)c1	45.5*	11.1*	?	5.7%	-7.8%	2.2%
Clc1ccc2nc(SCc3nnc(-c4ccccc4)o3)[nH]c2c1	9.1	-3.2	1.6%	-29.7%	?	7.9%
C=CCn1c(SCn2nnc3ccccc3c2=O)nc2scc(-c3cccs3)c2c1=O	12.0	6.9	13.8%	?	2.8%	2.94µM*
O=C(CSc1nnc(CCCOc2ccc(Cl)cc2Cl)o1)Nc1ccc(C(=O)O)cc1	16.5	-2.4	10.0%	12.2%	9.8%	?
O=S(=O)(O)c1ccc2cc(N=Nc3cc(S(=O)(=O)O)c4cccnc4c3O)ccc2c1	.	.	.	-0.6%	.	.
O=C1CCC2(CC1)NC(=O)N(c1ccccc1)N2	-13.4	1.5	-16.2%	.	0.1%	-8.2%
Cc1ccc(NC(=O)CSc2nnc(CCCCCNC(=O)OC(C)(C)C)o2)c(C)c1	-3.9	-3.6	-13.5%	-5.2%	2.0%	13.1µM*
O=C(OCCN1CCOCC1)c1ccc(Cl)cc1Cl	47.5*	38.9*	-22.7%	-5.6%	?	-29.9%
Cc1cccc(NC(=O)c2cccc3c2-c2ccccc2C3=O)n1	5.8	-2.1	-30.1%[5.75 µM]	3.3%	2.0%	9.8%
SMILES	Shiga inhibitor	Cycloheximide cs	Pf growth 48h	NS1 inh	Giardia FBPA inh	Pf growth 96h
O=C(Nc1cccc(NC(=O)c2cccs2)c1)c1cccnc1	8.8	2.8	3.1%	.	-18.6%	-18.7%
C=C(C)CN(CC)c1nc(N)c(C#N)c(CC#N)c1C#N	-12.3	-1.6	?	14.0%	-29.0%	?
Cc1ccc(CN=Cc2[nH]c3ccc(Br)c(Cl)c3c2O)cc1	1.2	4.4	3.29µM*	-45.8%	?	.
Cc1ccc(N=Nc2ccc(O)cc2)c(Br)c1	49.0*	43.8*	179.4%	-153.5%	0.2%	335.6%
COc1ccccc1NC(=O)Cn1c(=O)oc2cc(S(=O)(=O)N3CCCC3)ccc21	-6.7	0.4	?	-8.0%	-3.9%	163.5%
CCN1C(=O)[C@@H]2[C@@H](c3ccc(-c4ccc(Cl)c(Cl)c4)c(OC)c3)N3CCCC[C@@]3(C(=O)OC)[C@@H]2C1=O	.	.	2.62µM*	.	.	?
Fc1cccc(Cl)c1/C=N\N=C1c2ccccc2-c2ccccc21	.	.	.	-5.2%	.	.
O=C(NC(=S)Nc1ccc(N2CCCCC2)c(Cl)c1)c1ccc2c(c1)OCCO2	-1.9	-4.4	?	13.0%	-5.2%	?
CC(Sc1nnc(C2CC2)n1C1CC1)C(=O)N(C)Cc1cccc(F)c1 (configuration not stated)	.	.	3.2%	.	.	?
CCc1cc(=O)oc2cc(C)c(CN3CCCC(C)C3)c(O)c12 (configuration not stated)	-12.0	1.1	2.08µM*	5.6%	-22.9%	?
COc1ccccc1NC(=O)C1=C(C)NC(=O)NC1c1ccccc1[N+](=O)[O-] (configuration not stated)	45.4*	30.2*	?	.	?	?
Cc1nn2c(NCc3ccccn3)cc(C(C)C)nc2c1-c1ccccc1	-4.9	1.0	1.65µM*	-80.8%	-1.9%	1.65µM*
CC1CCC2(CC1)SCC(=O)N2c1ccc(F)cc1 (configuration not stated)	8.8	6.2	28.8%	3.5%	7.8%	10.6%
CCCCOc1ncnc2c1[nH]c1ccc(OC)cc12	77.2*	56.1*	91.9%	-26.4%	7.4%	271.9%
Cc1cc(=O)nc2c3ccccc3n(CC(=O)NCCC3=CCCCC3)n12	115.3	40.1*	-17.7%	-26.6%	.	-26.2%
CC(=O)Nc1ncc(Cc2cccc(Cl)c2)s1	23.2	1.6	-1.9%	-76.2%	-3.2%	20.2%
C=CCC(=O)NC1CCCc2c1cnn2-c1cc(F)cc(F)c1 (configuration not stated)	16.7	-1.2	18.1%	-21.1%	12.8%	-15.0%
CCc1ccc2nc3nc(C)cc(C)c3c(N)c2c1	90.8*	19.6*	?	0.8%	6.3%	1.65µM*
Cc1cc(SCc2ccc(Cl)c(Cl)c2)nc(=O)[nH]1	16.8	27.7*	11.4%	3.3%	.	?
CC1(OC(=O)CCc2ccccc2)C(=O)C=C2C=C(c3ccc(C#N)cc3)OC=C2C1=O (configuration not stated)	.	.	.	.	-10.2%	.
